# Measurements: PubChem BioAssay (NCATS)
# Results filed as inconclusive are left out. Where a call stands in place of a potency, no number is given. The source made the active and inactive calls. Calls follow the shape of the dose curve; as a rule, active = well fitted curve in the direction sought with a large enough effect; inconclusive = small, poorly fitted or top-dose-only effect, or another doubt; inactive = no such curve, though single readings can be large; an effect the other way counts as inactive or inconclusive.
# Legend:
# [1] = target: Glutathione peroxidase 1 (Homo sapiens) (UniProt P07203); assay: Primary qHTS Assay for Inhibitors of Recombinant Selenoprotein Glutathione Peroxidase 1 (GPX1) (AID 1845191); also: nearly all actives have a fitted effect of over 65% in size; also: potency is read from the fitted curve at half-maximal effect
# Method in brief: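 NADPH consumption tracked by fluorescence at 340/450 nm between t=0 and t=15 min, room temperature. Final mix: 10 nM GPX1, 100 nM glutathione reductase, 1 mM GSH, 0.5 mM NADPH, 0.5 mM cumene hydroperoxide, 0.01% BSA; 30 min compound–enzyme preincubation.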
# [2] = target: Phospholipid hydroperoxide glutathione peroxidase GPX4 (Homo sapiens) (UniProt P36969); assay: Primary qHTS Assay for Inhibitors of Recombinant Selenoprotein Glutathione Peroxidase 4 (GPX4) (AID 1845192); also: nearly all actives have a fitted effect of over 65% in size
# Method in brief: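 NADPH consumption followed by fluorescence at 340/450 nm, t=0 and after 15 min at room temperature. Reaction started with cumene hydroperoxide (0.5 mM final) after 30 min compound–GPX4 preincubation; final 200 nM GPX4, 100 nM GR, 1 mM GSH, 0.5 mM NADPH.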
# [3] = target: Luciferin 4-monooxygenase (Photinus pyralis) (UniProt P08659); assay: Primary firefly luciferase (FLuc) qHTS assay for identification of artifact compounds. (AID 1845220); settings: outcome: dose series up to 54.1 µM unless noted; also: nearly all actives have a fitted effect of over 60% in size
# Method in brief: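 Compounds sat 15 min at room temperature with 10 uM luciferin and 10 uM ATP (pH 7.6 Tris acetate). Firefly luciferase (10 nM final) was then added, and luminescence was read 5 min later. Data normalized to no-enzyme and DMSO controls were Hill-fitted.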
# [4] = Primary fluorescence-based thiol-reactive (MSTI) qHTS assay for identification of artifact compounds. (AID 1845221); also: nearly all actives have a fitted effect of over 65% in size; also: potency is read from the fitted curve at half-maximal effect
# Method in brief: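 Curve-fitted percent inhibition (4-parameter Hill) derived from fluorescence, Ex 525/Em 598 nm, scaled with Acetyl-MSTI and MSTI; 1 h incubation at room temperature.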
# Phospholipid hydroperoxide glutathione peroxidase GPX4 (Homo sapiens), sequence (P36969 whole entry, looked up): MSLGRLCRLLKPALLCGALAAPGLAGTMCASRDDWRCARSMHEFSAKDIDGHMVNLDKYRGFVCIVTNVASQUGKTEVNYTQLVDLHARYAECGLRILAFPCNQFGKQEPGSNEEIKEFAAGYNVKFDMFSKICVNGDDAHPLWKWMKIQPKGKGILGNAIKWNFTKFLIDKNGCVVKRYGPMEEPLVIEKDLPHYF
# Glutathione peroxidase 1 (Homo sapiens), sequence (P07203 whole entry, looked up): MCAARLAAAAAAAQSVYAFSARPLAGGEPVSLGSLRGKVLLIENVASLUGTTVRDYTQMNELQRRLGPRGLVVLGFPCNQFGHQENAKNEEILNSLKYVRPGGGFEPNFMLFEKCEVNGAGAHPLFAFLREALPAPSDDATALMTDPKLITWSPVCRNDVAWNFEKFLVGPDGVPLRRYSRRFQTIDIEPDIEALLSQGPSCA
SMILES,Potency [1],Potency [2],outcome [3],Potency [4]
O=C(NCC1CCOCC1)c1cnc(Nc2ccc(Cl)cc2Cl)nc1C(F)(F)F,inactive,inactive,inactive,inactive
CCN1CCN(C(=O)Cc2ccc(Nc3ncc(F)c(Nc4ccc(C(=O)Nc5ccccc5Cl)cc4)n3)cc2)CC1,inactive,inactive,inactive,inactive
O=C(O)Cc1cnc[nH]1,inactive,inactive,,
CCOC(=O)Nc1ccc(NCc2ccc(F)cc2)cc1N,,,inactive,1.19 µM (active)
CC(=O)Nc1ccc(OC[C@](C)(O)C(=O)Nc2ccc([N+](=O)[O-])c(C(F)(F)F)c2)cc1,inactive,inactive,inactive,
O=c1[nH]c2ccc(Cl)cc2c(N[C@@H]2CN3CCC2CC3)c1-c1nc2ccccc2[nH]1,inactive,inactive,inactive,inactive
O=C(N[C@@H](COc1ccc2[nH]c(=O)[nH]c2c1)c1ccccc1)c1cccn(Cc2ccc(F)c(F)c2)c1=O,inactive,,inactive,inactive
CC1(N2CCC(n3c([C@@H]4CCCNC4)nc4ccccc43)CC2)CCCCCCC1,inactive,inactive,inactive,inactive
CC(C)[C@H]1C(=O)N[C@H](CO)Cc2c[nH]c3cccc(c23)N1C,inactive,inactive,,
CN1CCN(c2ccc([N+](=O)[O-])c3no[n+]([O-])c23)CC1,18.3 µM (active),inactive,inactive,11.9 µM (active)
